In PubChem BioAssay (NCI):
Compounds without any hit were thinned out: in the full panel of roughly 83,000, 20% have a hit.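 A percent growth of 40 corresponds to 60% growth inhibition; 0 means no net growth; -100 means all cells died. Active threshold: below 10.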 Active and inactive are the calls of the source.

What was measured:
Experiment in all cases: NCI-60 one-dose screen, 48 h (100 = growth as untreated, 0 = no growth, -100 = all killed)
Conditions in all cases: 10 µM unless noted
SK-MEL-2 melanoma = system: SK-MEL-2 melanoma
SN12C renal = system: SN12C renal
UO-31 renal = system: UO-31 renal
TK-10 renal = system: TK-10 renal
ACHN renal = system: ACHN renal
CAKI-1 renal = system: CAKI-1 renal
A498 renal = system: A498 renal
CCRF-CEM leukemia = system: CCRF-CEM leukemia
MOLT-4 leukemia = system: MOLT-4 leukemia
EKVX NSCLC = system: EKVX NSCLC

Measured: growth

Nc1cc2nc3ccccc3sc-2cc1=O
inactive: SK-MEL-2 melanoma 89.4% | SN12C renal 60.7% | UO-31 renal 42.8% | TK-10 renal 137% | ACHN renal 65.5% | CAKI-1 renal 56.3% | A498 renal 106% | CCRF-CEM leukemia 18.4% | MOLT-4 leukemia 61.4%

COc1ccc(-c2nc(Nc3cc(C)[nH]n3)c3ccccc3n2)cc1
inactive: SK-MEL-2 melanoma 59.7% | SN12C renal 40.1% | UO-31 renal 41% | TK-10 renal 53.3% | ACHN renal 42.8% | CAKI-1 renal 15.9% | CCRF-CEM leukemia 49.3% | MOLT-4 leukemia 69.8%
active: A498 renal -18.1%

CC1=C(C)C(=O)OC([C@](C)(O)[C@]2(O)CC[C@@]3(O)[C@@H]4C[C@H]5O[C@]56CC=CC(=O)[C@]6(C)[C@H]4CC[C@]23COC(=O)c2ccc(C)o2)C1 (stereo partly drawn)
active: EKVX NSCLC -46.9% | SN12C renal -61% | UO-31 renal -96.6% | TK-10 renal -89.8% | ACHN renal -95.7% | CAKI-1 renal -87.2% | A498 renal -78.3% | CCRF-CEM leukemia 0.17% | MOLT-4 leukemia 4.89%

COc1cc(C2CC(=O)c3c(C)nn(-c4nc5ccccc5[nH]4)c3C2)cc(OC)c1OC (stereo not drawn)
inactive: SK-MEL-2 melanoma 91.2% | SN12C renal 75.9% | UO-31 renal 91.1% | ACHN renal 59.1% | CAKI-1 renal 101% | A498 renal 56.5% | CCRF-CEM leukemia 104% | MOLT-4 leukemia 102%

COc1cccc(/C=C2/C(=O)N(Cc3ccco3)SC2=S)c1OC
inactive: SK-MEL-2 melanoma 93.1% | SN12C renal 97.6% | UO-31 renal 93.4% | TK-10 renal 117% | ACHN renal 102% | A498 renal 102% | CCRF-CEM leukemia 68.3% | MOLT-4 leukemia 92.1%

COc1cnc2c(c1)C(=O)c1c-2n(CCCN2CCCC2)c(=O)c2cc([N+](=O)[O-])ccc12
inactive: EKVX NSCLC 21.7% | TK-10 renal 13.2%
active: SN12C renal 8.36% | UO-31 renal -96.3% | ACHN renal -91.2% | CAKI-1 renal -13.6% | A498 renal -97.9% | CCRF-CEM leukemia -16.1% | MOLT-4 leukemia 1.49%

COc1ccc(C2CC(=O)Nc3c2c(C)nn3-c2nc3ccccc3[nH]2)cc1 (stereo not drawn)
inactive: SK-MEL-2 melanoma 100% | SN12C renal 103% | UO-31 renal 34.3% | TK-10 renal 116% | ACHN renal 99.1% | CAKI-1 renal 101% | A498 renal 41.6% | CCRF-CEM leukemia 10.1%
active: MOLT-4 leukemia -44.6%

O=C1/C(=C/c2ccc(F)cc2)CN(C(=O)CCN2CCC(=NO)CC2)C/C1=C\c1ccc(F)cc1
active: EKVX NSCLC -21.4% | SN12C renal -35.4% | UO-31 renal -100% | TK-10 renal -5.74% | ACHN renal -66.3% | CAKI-1 renal -46.4% | CCRF-CEM leukemia -18.3% | MOLT-4 leukemia 0.0352%
inactive: A498 renal 24.9%

COc1cccc(NC(=O)c2sc3nc4c(cc3c2N)CN(Cc2ccccc2)CC4)c1
inactive: SK-MEL-2 melanoma 66.8% | SN12C renal 74% | UO-31 renal 42.9% | ACHN renal 54% | A498 renal 42.8% | CCRF-CEM leukemia 60.9% | MOLT-4 leukemia 65.1%

CCCCCCCCCCCCS(=O)CC(C)O (stereo not drawn)
inactive: SK-MEL-2 melanoma 112% | SN12C renal 106% | UO-31 renal 95.3% | TK-10 renal 125% | ACHN renal 105% | CAKI-1 renal 110% | CCRF-CEM leukemia 101% | MOLT-4 leukemia 96.7%

CCOC(=O)CC(C)=N
inactive: SK-MEL-2 melanoma 111% | SN12C renal 103% | UO-31 renal 98.5% | ACHN renal 109% | CAKI-1 renal 111% | CCRF-CEM leukemia 118% | MOLT-4 leukemia 106%

COc1ccc2nc3cc(Cl)ccc3c(N3CCN(c4ccnc(N5CCOCC5)n4)CC3)c2c1
inactive: SN12C renal 32.3% | UO-31 renal 57.2% | TK-10 renal 63.7% | ACHN renal 27.4% | CAKI-1 renal 59.7% | A498 renal 60.6%
active: CCRF-CEM leukemia -18.4%

CCN(CC)CCCC(C)Nc1ccnc2c(OC)cccc12 (stereo not drawn)
inactive: EKVX NSCLC 112% | SN12C renal 101% | UO-31 renal 87.4% | TK-10 renal 120% | ACHN renal 122% | CAKI-1 renal 101% | A498 renal 135% | CCRF-CEM leukemia 94.3% | MOLT-4 leukemia 102%

Cn1cc(-c2ccc(-c3cn(C)c4ncccc34)[nH]2)c2cccnc21
active: UO-31 renal -81.3% | TK-10 renal -30% | ACHN renal 4.29%
inactive: SN12C renal 75.6% | CAKI-1 renal 54.6% | A498 renal 83.3% | CCRF-CEM leukemia 28.3%

CSc1ncnc2c1ncn2C1CCCO1 (stereo not drawn)
inactive: EKVX NSCLC 95.6% | SN12C renal 99.1% | UO-31 renal 92.1% | TK-10 renal 106% | ACHN renal 99% | CAKI-1 renal 79.1% | A498 renal 146% | CCRF-CEM leukemia 109% | MOLT-4 leukemia 106%

O=C1C=CC(=O)c2c1nc1n2CCCC1
inactive: EKVX NSCLC 104% | SN12C renal 74% | UO-31 renal 91.1% | TK-10 renal 109% | ACHN renal 81.1% | CAKI-1 renal 95.7% | A498 renal 96.3% | CCRF-CEM leukemia 58.8% | MOLT-4 leukemia 90.3%

CCN(CC)CCCC(C)N/C(=C1\C(=O)NC(=O)\C1=C(/NC(C)CCCN(CC)CC)c1cccc(OC)c1)c1cccc(OC)c1 (stereo not drawn)
active: SN12C renal 9.96% | UO-31 renal -83.8% | TK-10 renal -23.4% | ACHN renal -29% | CCRF-CEM leukemia -28.1% | MOLT-4 leukemia -10.5%
inactive: CAKI-1 renal 61.4% | A498 renal 60.2%

CCCCCCCCCCCCCCCCCCSC1=CC(=O)C(OC)=C(OC)C1=O
inactive: EKVX NSCLC 91.3% | SN12C renal 80.9% | UO-31 renal 76.6% | TK-10 renal 91.6% | ACHN renal 93.1% | CAKI-1 renal 96.3% | A498 renal 97.1% | CCRF-CEM leukemia 91.9% | MOLT-4 leukemia 91.9%

Nc1cc2ccncc2c2ccccc12
inactive: EKVX NSCLC 60.4% | SN12C renal 52.7% | UO-31 renal 51.6% | ACHN renal 36.4% | CAKI-1 renal 58.2% | A498 renal 67.5% | CCRF-CEM leukemia 66.9% | MOLT-4 leukemia 50.2%

CCN(C(=O)CN1CCN(c2cc3c(cc2F)c(=O)c(C(=O)O)cn3CC)CC1)c1nc(-c2ccccc2)cs1
inactive: EKVX NSCLC 21.2% | UO-31 renal 12.4% | TK-10 renal 14.6% | CAKI-1 renal 11.7% | CCRF-CEM leukemia 14% | MOLT-4 leukemia 11.4%
active: SN12C renal 2.74% | ACHN renal 8.13% | A498 renal -6.64%

COc1ccc(/C=C2\CN(C(=O)CCN3CCC(=NO)CC3)C/C(=C\c3ccc(OC)cc3)C2=O)cc1
active: SN12C renal -52% | UO-31 renal -87.7% | ACHN renal -41.7% | CCRF-CEM leukemia 0.63% | MOLT-4 leukemia 0.493%
inactive: EKVX NSCLC 28% | TK-10 renal 21.5% | CAKI-1 renal 11.3% | A498 renal 36.1%

CSc1nc(NCCCNc2ccnc3cc(Cl)ccc23)cc(-c2ccccc2)n1
inactive: SN12C renal 79.5% | UO-31 renal 42.3% | TK-10 renal 75.7% | ACHN renal 92.2% | CAKI-1 renal 54.1% | A498 renal 40.2% | CCRF-CEM leukemia 47%

O=C1Nc2ccccc2C12CC(c1ccc(Cl)cc1)=NN2 (stereo not drawn)
inactive: SN12C renal 88.8% | UO-31 renal 69.2% | TK-10 renal 115% | ACHN renal 91% | CAKI-1 renal 74.6% | A498 renal 99.6% | CCRF-CEM leukemia 88.3% | MOLT-4 leukemia 83.8%

Cc1cc(=O)oc2cc(Oc3nc(-c4ccc(Cl)cc4)cn4c(-c5ccc(Cl)cc5)cnc34)ccc12
inactive: EKVX NSCLC 106% | SN12C renal 100% | UO-31 renal 85.5% | TK-10 renal 104% | ACHN renal 97.7% | CAKI-1 renal 90.2% | A498 renal 105% | CCRF-CEM leukemia 80.6% | MOLT-4 leukemia 74.5%

COC(/C=C/c1ccc([N+](=O)[O-])cc1)OC
inactive: EKVX NSCLC 101% | SN12C renal 92.8% | UO-31 renal 93.2% | TK-10 renal 103% | ACHN renal 107% | CAKI-1 renal 102% | A498 renal 111% | CCRF-CEM leukemia 39.6% | MOLT-4 leukemia 69.4%

COc1ccc2nc3cc(Cl)ccc3c(N3CCN(c4nccc(Nc5ccccc5)n4)CC3)c2c1
inactive: SN12C renal 62% | UO-31 renal 43.7% | TK-10 renal 65.6% | ACHN renal 52.1% | CAKI-1 renal 51.2% | A498 renal 16.6%
active: CCRF-CEM leukemia 7.71% | MOLT-4 leukemia 5.37%

C=C1CC2(OC1=O)C(=O)N(CCCCCCCCCCCCN1C(=O)C3(CC(=C)C(=O)O3)c3ccccc31)c1ccccc12 (stereo not drawn)
inactive: EKVX NSCLC 98% | SN12C renal 53.1% | UO-31 renal 76.6% | TK-10 renal 96.1% | ACHN renal 97.8% | CAKI-1 renal 80.2% | A498 renal 59.5%
active: CCRF-CEM leukemia 4.77% | MOLT-4 leukemia 2.36%

CC(=O)C1=C(O)C=C2Oc3c(C(=O)/C=C/c4c(Cl)cccc4Cl)c(O)c(C)c(O)c3[C@]2(C)C1=O
active: EKVX NSCLC -0.577% | SN12C renal -30.9% | UO-31 renal -28.6% | TK-10 renal -30.8% | ACHN renal -15.3% | CAKI-1 renal 6.78% | A498 renal -72.4% | CCRF-CEM leukemia -25.3% | MOLT-4 leukemia -33%

O=C(CCCCN1CCOCC1)Nc1ccc(Cn2nnc3c2C(=O)c2nnn(Cc4ccc(NC(=O)CCCCN5CCOCC5)cc4)c2C3=O)cc1
inactive: UO-31 renal 10.5% | TK-10 renal 13.6%
active: SN12C renal -46.6% | ACHN renal -4.59% | CAKI-1 renal 7.17% | A498 renal -91.1% | CCRF-CEM leukemia -1.29% | MOLT-4 leukemia -37.3%
